MIN6 prolif – inducers of beta-cell replication in MIN6 cells. MIN6 cells proliferation, ATPlite luminescence, 48 h; cells starved in 0.2% serum; 100% = growth in 10% serum. AID 2380. actives 0.29% (n = 330,000). proliferation, % at 10 µM;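 active = compounds whose signal lies at least 3.5 SD above the mean of all wells on their plate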
Myeloid diff MLP – compounds promoting myeloid differentiation; ER-HoxA9 myeloid progenitors, lysozyme-GFP differentiation, flow cytometry; calls only at 10 µM; actives 1% (n = 360,000); AID 624256;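 active = normalized GFP-positive differentiation at or above the plate's own cutoff, the solvent-only control mean plus 3 SD; inconclusive = no clear call, values can overlap the other calls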;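 note: cells exposed to compound for four days before flow analysis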
ABCB6 inh 2 – human ABCB6 transporter inhibition; AID 602162; fluorescence ratio to DMSO, % at 10 µM; actives 0.19% (n = 360,000); K562-ABCB6 porphyrin accumulation, flow cytometry, 1 h; hits give low values; Q9NP58;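 active = fluorescence ratio to DMSO below 75%, the collection mean minus 3 SD; inconclusive = too few cells collected in the well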;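 note: signal is porphyrin accumulated inside mitochondria; lower ratio means ABCB6 inhibition with less porphyrin fluorescence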
H9c2 protect – protects H9c2 cardiomyocytes from peroxide injury; actives 0.63% (n = 360,000); H2O2 injury protection, ATPLite, 2 h; protection from H2O2 cell death, % at 20 µM;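 active = compounds giving at least 50% protection of heart cells from peroxide-induced death in the single-dose screen, raw or plate-pattern-corrected value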
hiPSC survival – hiPSC single-cell survival enhancement. ATPlite luminescence; 100% = ROCK inhibitor wells, 0% = DMSO. survival enhancement, % at 20 µM. actives 0.044% (n = 360,000); in the data active = survival enhancement above about 18%;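 note: cells exposed to compounds for 16 hours before the ATP read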
Hits are given with their value; . = inactive; ? = inconclusive; / = no result shown; + = active, no number. Most compounds without a hit are left out; they make up all but 2.2% or so of the library.

SMILES	MIN6 prolif	Myeloid diff MLP	ABCB6 inh 2	H9c2 protect	hiPSC survival
COc1cc(/C=N/NC(=O)c2cc(O)cc(O)c2)ccc1OC(=O)c1ccccc1	.	.	.	56	.
O=C(c1cccc(OC2CCN(Cc3cccc(OCCO)c3)CC2)c1)N1CCCC1	.	+	.	.	.
O=C(N/N=C/c1ccc(F)cc1)c1cc(-c2ccccn2)nc2ccccc12	.	.	.	.	.
COC(=O)c1cc(NCc2ccccc2F)ccc1N1CCOCC1	.	.	.	.	.
O=C(CN1C(=O)COc2ccc(Cl)cc21)Nc1ccc2c(c1)OCCO2	.	+	.	.	.
CN1CCC(N(C)C(=O)c2cc(-c3ccccc3Cl)nc3ccccc23)CC1	.	+	.	.	.
CCCCN(Cc1nc2ccccc2c(=O)[nH]1)C(=O)CN1C(=O)NC2(CCCCC2)C1=O	.	.	.	83.4	.
N#C/C(=C/c1ccc(N2CCOCC2)o1)c1ccc(Br)cc1	.	+	.	.	.
COc1cccc(-c2cnc3c(NC=O)cc(-c4ccc(O)c(OC)c4)cn23)c1	/	.	.	85	.
CC(=O)Oc1ccc2c(c1)Oc1cc(OC(C)=O)ccc1C21OC(=O)c2ccccc21	.	+	/	.	.
COc1ccc(OC)c(S(=O)(=O)ON2C(=O)c3ccccc3C2=O)c1	.	+	.	.	.
Cc1ccc(OCCCCN(C)Cc2ccccc2)c(Br)c1	.	+	.	.	.
Cc1ccc(C(C)C)c(OCCNC(=O)c2ccccc2O)c1	.	/	.	.	.
COc1ccc(C(C)(O)c2nc(-c3ccncc3)cs2)cc1 (centres undefined)	/	+	.	.	.
CCOC(=O)N1CCC(NC(=O)CSCc2nc(-c3ccccc3Cl)oc2C)CC1	.	.	.	.	.
OC(CN1CCN(c2ccccc2)CC1)Cn1c2ccccc2c2ccccc21 (centres undefined)	.	.	.	.	.
CN(C(=O)c1ccc(NC(=O)Cc2ccc(NC(=O)C3CCCN(C(=O)C4CCCC4)C3)cc2)cc1)C1CC1 (centres undefined)	.	+	.	.	.
O=C(N/N=C\c1cc2c(cc1[N+](=O)[O-])OCO2)c1cccs1	.	.	.	.	.
NC(=O)c1ccc(NS(=O)(=O)c2ccc(S(=O)(=O)N3CCCC3)cc2)cc1	/	.	.	.	.
O=C1/C(=C/c2ccc(O)c([N+](=O)[O-])c2)SC(=S)N1Cc1ccccc1	.	.	.	.	.
Cc1c(O)c(CN2CCCCC2)cc2c3c(c(=O)oc12)CCC3	.	.	.	.	.
COC(=O)c1cccc(Nc2nc(-c3cccnc3)nc3ccccc23)c1	.	.	.	51	.
O=C(NCCCO)c1cc2c([nH]c3ccccc32)c(-c2ccccc2)n1	.	.	.	.	.
O=C(Nc1nc(-c2cc(F)ccc2F)cs1)C1=NN(c2ccccc2)C(=O)CC1	.	.	.	51	.
NCCCC(N)(C(=O)O)C(F)F (centres undefined)	.	+	.	.	.
SMILES	MIN6 prolif	Myeloid diff MLP	ABCB6 inh 2	H9c2 protect	hiPSC survival
CC1=C(C(=O)N(C(C)C)C(C)C)CC(CC(=O)NCCCCc2ccccc2)C(=O)N1Cc1ccc(C(C)(C)C)cc1 (centres undefined)	/	+	.	.	.
CC1CCc2cccc3c2N1c1cc(C#N)c(C#N)cc1O3 (centres undefined)	.	+	.	.	.
CC1CC2(CCCC2)N(C(=O)c2ccccc2)Cc2ccccc21 (centres undefined)	.	.	.	.	.
O=C(c1ccc(-n2cnnn2)cc1)N(C1CCCCC1)C1CCCCC1	.	.	.	.	.
CC(=O)Oc1cc2c(C(=O)NCc3ccncc3)c(C)oc2c2ccccc12	.	+	.	.	.
COc1cc2oc3ccc(C#Cc4ccccn4)cc3c(=O)c2cc1OC	.	.	.	66	.
COc1ccc(Cl)cc1NC(=O)CC(=O)Nc1cc(Cl)ccc1OC	.	.	.	.	.
CCOC(=O)c1c(-c2ccc(N(C)C)cc2)oc2c1C(OC)CC2 (centres undefined)	/	.	.	/	.
COc1cc(C=NO)nc(-c2ccccn2)c1	/	/	.	56	.
CC1CN(c2nc3ccccc3nc2SCC(=O)Nc2cccc(C(F)(F)F)c2)CC(C)O1 (centres undefined)	.	+	.	.	.
CCOC(=O)C1=C(CSc2nc(-c3ccccc3)ccc2C#N)OC(N)=C(C#N)C1c1ccccc1 (centres undefined)	.	+	.	.	.
O=C(N/N=C/c1ccc(OC(=O)c2ccccc2Cl)cc1)c1cc(O)cc(O)c1	.	?	.	54	.
O=C(CCc1nc2ccccc2c(=O)[nH]1)OCCOc1ccc(Cl)cc1	.	.	.	66	.
COc1cccc(-c2cnc3c(NC(C)=O)cc(-c4cc(OC)c(OC)c(OC)c4)cn23)c1	/	.	.	57	.
C=C(C)C1CC=C(C)/C(=N/NC(=O)c2ccc(NC(=O)CCC)cc2)C1 (centres undefined)	.	.	.	.	.
Cc1noc(NC(=O)c2ccc(F)cc2)c1C#N	.	.	.	.	.
CC(=O)Nc1cc[n+](C(C)C(=O)c2ccc(Br)cc2)cc1 (centres undefined)	.	+	.	.	.
Cc1sc(NC(=S)NC(=O)c2ccco2)c(C(N)=O)c1C	.	.	.	.	.
COc1cc(NC(=O)C(=O)Nc2ccc3nc4n(c(=O)c3c2)CCCCC4)cc(OC)c1OC	.	.	.	.	.
Fc1ccc(Cn2nnnc2C(c2ccc(Cl)cc2)N2CCSCC2)cc1 (centres undefined)	.	.	.	.	.
CCCCCN1C(=O)/C(=C/c2c(N3CCc4ccccc4C3)nc3ccccn3c2=O)SC1=S	.	+	.	.	.
COc1ccc2nc(C)cc(NCc3ccc(F)cc3)c2c1	.	+	.	.	.
CCCSc1nc(N2CCOCC2)c2c(c1C#N)CC(C)(C)SC2	.	.	.	.	23
O[C@@H]1CN(Cc2cccs2)[C@@H](c2ccc(Cl)cc2)C[C@H]1n1cc(-c2ccc(F)cc2)nn1	/	.	.	.	.
CCCN1Cc2cccc(C(=O)Nc3ccc(C)cc3)c2C1=O	.	.	.	.	.
Cc1ccc(C(C(=O)NCc2ccccc2)N(Cc2cccs2)C(=O)c2ccc3c(c2)OCCO3)cc1 (centres undefined)	.	.	.	55.8	.
Cc1cc(C)cc(OCc2ccc(C(=O)O)o2)c1	.	.	.	.	.
Cc1cccc(C)c1NC(=O)c1csc([C@H]2C[C@H](O)[C@@H](CO)O2)n1	/	.	.	.	.
O=C(CCc1nc2ccccc2c(=O)[nH]1)OCc1nnc(-c2ccccc2)o1	.	.	.	75	.
O=c1cc(CN2CCN(S(=O)(=O)c3cccc(Cl)c3)CC2)c2ccc(O)cc2o1	.	.	.	54	.
